We go through 58 molecules from PubChem BioAssay AID485317 (Broad Institute, 2010).

The campaign covered roughly 290,000 compounds. About 11,000 (3.8%) were called active.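 The calls were made as follows: active = mean replicate inhibition above about 79%, with every replicate also reaching it (limit read from the data); inconclusive = only one of the two criteria met; inactive = mean below limit and not every replicate reaching it.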 This excerpt belongs to a sample that is enriched for actives.

In the experiment the target is FAD-linked sulfhydryl oxidase ALR (Homo sapiens) (UniProt P55789). Description: inhibitors of human ALR sulfhydryl oxidase, primary screen, biochemical, H2O2 detection, HRP-luminol luminescence, single point (AID 485317). Particulars: purified ALR, DTT oxidation, stronger effect = higher value, concentration not given here.
Sequence of FAD-linked sulfhydryl oxidase ALR (Homo sapiens) (P55789 whole entry, looked up): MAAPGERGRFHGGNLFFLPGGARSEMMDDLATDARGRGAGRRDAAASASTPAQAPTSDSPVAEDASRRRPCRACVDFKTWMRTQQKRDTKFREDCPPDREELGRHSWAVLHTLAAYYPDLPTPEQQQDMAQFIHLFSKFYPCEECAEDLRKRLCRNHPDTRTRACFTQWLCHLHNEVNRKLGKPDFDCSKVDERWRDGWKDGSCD
In the case of `O=C(N/N=C/c1ccccn1)c1cccnc1`, the inhibition (commonly the drop in the measured response relative to a control, in per cent) was -5.07% (inactive).

`O=C(NCc1ccccc1CN1CCCC1)C1CCN(S(=O)(=O)c2ccc(Cl)cc2)CC1`: the inhibition was 2.81% (inactive).

Turning to `Cc1nnsc1C(=O)N/N=C/c1ccccc1Cl`, the inhibition was -1.47% (inactive).

Consider `O=C(NCc1ccc2c(c1)OCO2)c1c(-c2ccsc2)sc2ccccc12`, for which the inhibition was 3.11% (inactive).

Take `Cn1cccc1C(=O)NNC(=O)COc1ccc(Br)cc1`: the inhibition was -4.16% (inactive).

On to `CCc1ccc(NC(=O)CN2C(=O)COc3ccc(S(=O)(=O)N4CCCC4)cc32)cc1`, for which the inhibition is -3.09% (inactive).

With `CC1CCCCN1C(=S)NCc1ccccc1` (stereo not drawn), the inhibition was -1.5% (inactive).

Take `CCCCN(C(=O)CCNC(=O)NC12CC3CC(CC(C3)C1)C2)c1c(N)n(CCCC)c(=O)[nH]c1=O`: the inhibition is -9.44% (inactive).

For the molecule `Cc1ccc(CC(=O)Nc2ccc(S(=O)(=O)N3CCOCC3)cc2)cc1C`, the inhibition was -2.53% (inactive).

As to `CC(=O)c1ccc(S(=O)(=O)Nc2ccc(-c3ccc4nncn4n3)cc2)cc1`, the inhibition is -13.1% (inactive).

Regarding `COc1ccc(C2NC(=O)c3ccccc3N2)cc1` (stereo not drawn), the inhibition is 0.0966% (inactive).

Take `Cc1nc(-c2ccc([N+](=O)[O-])cc2)c(-c2ccccc2)o1`: the inhibition is 97.6% (active).

Turning to `COc1cc(/C=C(\C#N)c2nc3ccccc3[nH]2)ccc1O`, the inhibition is 99% (active).

With `CCNC(=S)N1CCN(S(=O)(=O)c2ccc(Cl)s2)CC1`, the inhibition is -2.01% (inactive).

Regarding `Cc1c(C(=O)Nc2ccccn2)oc2ccc(Br)cc12`, the inhibition is 1.89% (inactive).

In the case of `COc1cc(Cl)c(C)cc1NC(=O)CSc1nnc(-c2ccco2)n1CC(C)C`, the inhibition was 2.64% (inactive).

On to `Cc1cccc(C(=O)N2CCCC(Nc3ccc(C(C)C)cc3)C2)n1` (stereo not drawn), for which the inhibition was 97.8% (active).

Consider `CCN(CC)CCCNC(=O)c1ccc2c(=O)n(Cc3ccc4c(c3)OCO4)c(=S)[nH]c2c1`, for which the inhibition is 95% (active).

For the molecule `CN1C=CC=C/C1=C1\SC(=S)N(Cc2ccccc2)C1=O`, the inhibition was -1.3% (inactive).

For the molecule `C=C(C)CNC(=S)/N=c1\scc(C)n1CC`, the inhibition was 18% (inactive).

Take `COc1ccc(NC(=O)CCN2CCCC2)c(OC)c1`: the inhibition was -4.61% (inactive).

On to `CCc1ccc(NC(=O)CN2C(=O)CSC2=O)cc1`, for which the inhibition was 96% (active).

With `CCOC(=O)c1cc(-c2ccccc2C)n(Cc2cc(C)no2)n1`, the inhibition is 0.367% (inactive).

On to `S=C(NCCc1ccccc1)Nc1ccccc1`, for which the inhibition was 12.6% (inactive).

In the case of `Cc1nccn1CC(=O)N/N=C/c1ccc(O)c(O)c1`, the inhibition is 99.4% (active).

Turning to `CCCCn1nc(C(=O)Nc2cccc(C(=O)NC3CC3)c2)c2ccccc2c1=O`, the inhibition is -0.223% (inactive).

In the case of `CCOC(=O)c1cc(Sc2ccccc2N)cc(C(=O)OCC)n1`, the inhibition is -11.9% (inactive).

Regarding `COc1ccc(Cl)cc1NS(=O)(=O)c1cccc(C(=O)NC2CCC(O)CC2)c1` (stereo not drawn), the inhibition is -6.32% (inactive).

Take `COc1ccc(CCC(=O)c2ccc(OC)cc2)cc1`: the inhibition was -20.1% (inactive).

In the case of `Cc1nc(NNC(=O)c2ccccc2)cc(-c2ccccc2)n1`, the inhibition is 90.8% (active).

On to `O=C1CCC/C=C\C[C@@H](CC(=O)N(CCO)Cc2ccccc2)C(=O)NCCO1`, for which the inhibition is 0.845% (inactive).

As for `CCOC(=O)N1CCN(C(=O)c2ccc(S(=O)(=O)c3ccc(C)cc3)c(NC(C)=O)c2)CC1`, the inhibition was 4.26% (inactive).

On to `C=CCn1c(CNC(=O)c2ccco2)nnc1SCC(=O)c1ccc(OC)cc1`, for which the inhibition is 29.4% (inactive).

As to `Cc1cccc(NC(=O)CSc2nc3c(c(=O)[nH]2)CCCC3)c1C`, the inhibition was -5.33% (inactive).

Take `C[C@H]1CN([C@@H](C)CO)C(=O)Cc2cc(NC(=O)Cc3ccccc3)ccc2O[C@H]1CN(C)S(=O)(=O)c1cccs1`: the inhibition is 2.5% (inactive).

Regarding `Cc1ccc(Oc2ccc(N)cc2)cc1`, the inhibition was 98.9% (active).

Turning to `CCOc1ccc(NC(=O)CSc2nc3c(c(=O)n2-c2ccccc2OC)SCC3)cc1`, the inhibition was 93.4% (active).

On to `O=C(c1ccc(F)c(S(=O)(=O)N2CCOCC2)c1)N(CCc1ccccc1)Cc1ccccc1`, for which the inhibition is -7.64% (inactive).

For the molecule `CN(C(=O)CSc1nnc(-c2ccc3c(c2)OCO3)o1)C1CCS(=O)(=O)C1` (stereo not drawn), the inhibition is -1.02% (inactive).

On to `O=C(OCC(=O)N1CCN(C(=O)c2ccco2)CC1)c1c(Cl)cccc1Cl`, for which the inhibition is -7.05% (inactive).

As to `CCOC(=O)c1c(C)[nH]c(C(=O)OCC(=O)c2ccc(OC)cc2OC)c1C`, the inhibition is -8.98% (inactive).

Take `CCC(C)N(C(=O)CSc1nnnn1-c1ccccc1OC)C1CCS(=O)(=O)C1` (stereo not drawn): the inhibition is 1.16% (inactive).

On to `Cn1nc(-c2ccc(Cl)cc2)c2cc(C(=O)NCc3ccco3)sc21`, for which the inhibition was 86.8% (active).

For the molecule `COc1ccc(/C=C/C(=O)Nc2cccnc2)cc1OC`, the inhibition was -0.926% (inactive).

As for `CCN(c1ccccc1)S(=O)(=O)c1cccc(C(=O)NCc2ccccc2CN2CCOCC2)c1`, the inhibition was -5.99% (inactive).

For the molecule `O=C(COC(=O)c1ccco1)Nc1ccc(Cl)cn1`, the inhibition was -2.69% (inactive).

`C=CCN(CC=C)CCOc1ccccc1[N+](=O)[O-]`: the inhibition was -15.8% (inactive).

With `O=C(CSc1nc2ccccc2c(=O)[nH]1)Nc1nc(-c2ccc(Br)cc2)cs1`, the inhibition was -3.23% (inactive).

Consider `COC(=O)c1ccc(CSc2ccc(S(=O)(=O)N3CCCCC3)cn2)cc1`, for which the inhibition was 98.5% (active).

Turning to `CC1(C)C/C(=N/Nc2ccc([N+](=O)[O-])cc2[N+](=O)[O-])C(C)(C)O1`, the inhibition is -14.3% (inactive).

`CC1=C/C(=N\OS(=O)(=O)c2ccccc2)C=CC1=O`: the inhibition was 98.9% (active).

Turning to `O=C1CSC(c2cccc(F)c2)N1c1ccc(O)cc1` (stereo not drawn), the inhibition is -57.5% (inactive).

Consider `C(=N/Nc1cc(N2CCOCC2)nc(N2CCOCC2)n1)/c1ccccc1`, for which the inhibition was 34.6% (inactive).

Regarding `CCn1c(SCC(=O)Nc2ccc(S(=O)(=O)Nc3onc(C)c3C)cc2)nnc1-c1ccccc1`, the inhibition was 53.3% (inactive).

Regarding `Cc1ccc(-c2nc(CS(=O)(=O)CC(=O)NCc3ccc4c(c3)OCO4)c(C)o2)cc1`, the inhibition was -0.75% (inactive).

On to `CCN(CC)C(=O)C(=O)Nc1cccc(Br)c1`, for which the inhibition is 3.75% (inactive).

Consider `CCCCCNC(=O)C1c2ccccc2Oc2ccccc21`, for which the inhibition is -7.1% (inactive).

`OCCn1c(-c2ccccc2)csc1=Nc1ccccc1`: the inhibition is 99% (active).
